# Screening data deposited in PubChem BioAssay by Broad Institute.
# Hits are enriched below; roughly 3.1% of the tested compounds scored in any of these assays.
# DENV2 CPE: inhibitors of DENV2 cytopathic effect, primary screen, cell-based, plate reader, single concentration; DENV2-infected cells, cytopathic effect rescue; CPE inhibition, % at 9.99 µM; hit rate 1.7% among 350,000; AID 651640, 2012; in the data active means CPE inhibition above about 20%, passing the limit was not always enough; inconclusive means no clear call, values can overlap the other calls; tested in BHK-21 cells;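 further: 0% = median of neutral control wells and 100% = median of positive control wells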
# GSIS activator: GLuc luminescence reporter in INS-1E cells, primary screen for activators of glucose-dependent secretion of insulin; activation, % at 16.6 µM; hit rate 0.61% among 370,000; AID 743287, 2014; INS-1E GLuc reporter insulin secretion, 2-3 h;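 active means lowest replicate activation of at least 40%, so every replicate reaches that level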;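 further: 0% = median of neutral control wells and 100% = median of IBMX positive control wells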
# MLL AF4-AF9 inh: inhibitors of AF4 peptide binding to AF9, primary screen, biochemical, AlphaScreen, biotin-AF4 peptide, FLAG-AF9, single point | Protein AF-9 (Homo sapiens), P42568 | inhibition, % at 10 µM | hit rate 0.47% among 350,000 | AID 651704, 2012;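 active means every replicate reaching a set inhibition limit, whatever the replicate mean, cut at about 25% in these data; inconclusive means mean inhibition reaches that limit but some replicates miss it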;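 further: 0% = plate neutral control median and 100% = total signal loss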
# RAD52 inh: RAD52 DNA annealing inhibitors, primary screen, biochemical, FRET, single point, set 2; DNA repair protein RAD52 homolog (Homo sapiens), P43351; recombinant RAD52 DNA annealing, FRET fluorescence; inhibition, % at 18.7 µM; hit rate 0.46% among 360,000;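 active means every replicate showing at least 50% inhibition; inconclusive means mean inhibition at least 50% but not in every replicate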
# Target sequence (P43351 whole entry, looked up): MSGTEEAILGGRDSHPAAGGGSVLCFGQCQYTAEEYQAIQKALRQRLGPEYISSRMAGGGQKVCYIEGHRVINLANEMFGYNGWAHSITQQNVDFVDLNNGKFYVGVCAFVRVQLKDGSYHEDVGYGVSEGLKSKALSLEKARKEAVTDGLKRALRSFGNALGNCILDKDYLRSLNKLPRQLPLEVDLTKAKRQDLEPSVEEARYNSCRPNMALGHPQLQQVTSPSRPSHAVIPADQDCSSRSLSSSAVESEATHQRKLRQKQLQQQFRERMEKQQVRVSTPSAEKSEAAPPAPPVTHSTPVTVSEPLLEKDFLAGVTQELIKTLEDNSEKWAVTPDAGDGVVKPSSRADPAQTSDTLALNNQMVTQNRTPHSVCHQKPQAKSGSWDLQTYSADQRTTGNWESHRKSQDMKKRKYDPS
# RAD54 branch: inhibitors of human RAD54 branch migration, primary screen, biochemical, fluorescence, single point; DNA repair and recombination protein RAD54-like (Homo sapiens), Q92698; RAD54 Holliday junction branch migration, FAM/BHQ fluorescence; inhibition, % at 10.4 µM; hit rate 0.14% among 360,000;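 active means mean normalized replicate activity at least 40 and at least half of replicates scoring 40 or more; inconclusive means only one of the two criteria met; inactive means mean below 40 and under half of replicates reaching 40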;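 further: 0% = median of neutral control wells and 100% = median of positive control wells; inhibitors cause a drop in the FAM fluorescence signal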
# dFosB activator: activators of delta FosB homodimer, primary screen, biochemical, fluorescence polarization, TAMRA-CDK5 oligo, single point; purified delta FosB; percent of positive-control signal above neutral wells; AID 493131, 2011; Protein FosB (Mus musculus), P13346; activation, % at 25 µM; hit rate 0.99% among 340,000;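 active means mean activation above about 17%, with every replicate also reaching it, limit read from the data, passing the limit was not always enough; inconclusive means only one of the two conditions met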
# * = called active by the depositor; ? = inconclusive; nt = no result given; ! = repeats disagree.
SMILES,DENV2 CPE,GSIS activator,MLL AF4-AF9 inh,RAD52 inh,RAD54 branch,dFosB activator
COCC(=O)Nc1ccc2c(c1)C(=O)N(C)C[C@H](OC)[C@H](C)CN(Cc1cccnc1)[C@H](C)CO2,-2.0,6.9,0.5,7.2,-4.5,nt
COc1ccc(S(=O)(=O)Nc2ccc3c(c2)C(=O)N([C@@H](C)CO)C[C@@H](C)[C@H](CN(C)Cc2ccc4c(c2)OCO4)OCCCC[C@@H](C)O3)cc1,56.2*,1.9,-4.3,23.8,0.9,nt
C[C@H](CO)N1C[C@H](C)[C@H](CN(C)Cc2ccc(Cl)c(Cl)c2)Oc2ccc(N(C)C)cc2CC1=O,3.2,-4.2,19.2,4.4,-1.4,nt
N#CCn1c(C2CCCCC2)nc2ccccc2c1=O,nt,nt,nt,nt,1.7,-4.3
COc1cccc(NC(=O)Nc2ccc3c(c2)OC[C@H](C)NC[C@@H](C)[C@H](OC)CN(C)C3=O)c1,22.2*,10.4,7.2,25.8,-4.9,nt
C[C@@H]1CCCCO[C@H](CN(C)CC2CCCCC2)[C@H](C)CN([C@@H](C)CO)C(=O)c2cc(NC(=O)c3ccncc3)ccc2O1,?,0.3,-1.1,-2.9,6.9,nt
O=C(C[C@H]1C[C@@H]2c3cc(NC(=O)C4CCC4)ccc3O[C@@H]2[C@@H](CO)O1)NCc1ccccc1F,8.9,0.6,-2.1,-18.4,-0.9,nt
CCOc1ccc(CCNC(=O)COC(=O)COc2ccc(Br)cc2)cc1OCC,3.8,69.5*,-1.1,5.4,-22.5,-15.0
COc1cc2c(cc1OC)/C(=C/C(C)=O)OC2,10.8,119.3*,nt,-1.2,nt,nt
Nc1nc(COc2ccccc2C=O)nc(Nc2ccccc2)n1,-0.8,1.0,0.4,-20.0,nt,58.5*
CCCC(=O)Nc1ccc2c(c1)OC[C@H](C)N(C)C[C@H](C)[C@@H](OC)CN(C)C2=O,7.1,4.7,-3.8,12.6,nt,nt
CNC[C@H]1Oc2ncc(-c3ccc(C)cc3)cc2C(=O)N([C@@H](C)CO)C[C@H]1C,3.6,-12.3,5.6,9.7,-3.2,nt
C[C@@H]1CCCCO[C@@H](CN(C)Cc2ccccc2)[C@H](C)CN([C@H](C)CO)C(=O)c2cc(NC(=O)NC3CCCCC3)ccc2O1,-3.9,-10.5,2.8,13.2,2.0,nt
COc1ccc(CC2(C)OC(c3ccc([N+](=O)[O-])cc3)=NN2C(C)=O)cc1 (stereo not drawn),-3.1,-42.4,27.4*,-11.1,nt,-4.4
Brc1ccc(-c2noc3c2-c2nc(-c4ccccc4)sc2CC3)cc1,128.5*,2.2,1.5,-3.9,1.4,-1.7
NC(=O)C1CCN(C(=O)CCNS(=O)(=O)c2ccccc2F)CC1,8.4,47.9*,-2.7,-5.3,-16.8,-1.5
CCOc1cc(/C=N/NC(=O)C(C)Sc2ccccn2)ccc1O (stereo not drawn),nt,69.7*,nt,nt,nt,-3.2
CCn1c(SCc2cccc(F)c2)nnc1-c1ccncc1,46.8*,-1.7,-1.0,2.0,7.5,-5.1
C[C@@H]1CCCCO[C@@H](CN(C)C(=O)NC2CCCCC2)[C@H](C)CN([C@@H](C)CO)C(=O)c2cc(NC(=O)Nc3ccc4c(c3)OCO4)ccc2O1,2.9,5.7,-1.0,5.0,2.3,nt
COc1ccc(-c2nc3c(C)cc(Br)cn3c2Cc2ccccc2)cc1OC,-15.3,14.7,4.8,-25.7,1.9,nt
O=C(Nc1ccc(C2=NCCN2)cc1)c1ccc(C(=O)Nc2ccc(C3=NCCN3)cc2)c([N+](=O)[O-])c1,-2.0,29.2,37.8*,104.1*,nt,?
O=S(=O)(c1cccs1)N1CCCCN2[C@@H](CO)[C@H](c3ccc(Br)cc3)[C@@H]2C1,33.1*,-11.8,0.9,-0.3,-3.5,nt
O=C(NC1CC1)C1=C[C@@H](C2CCCCC2)C[C@@H](OCCCCO)O1,39.1*!,-13.2,-3.7,-10.7,-10.9,1.5
CC(C)C1C(=O)N(Cc2cn(CCC3OCCO3)nn2)CCS(=O)(=O)N1Cc1ccc(-c2ccc(Cl)c(Cl)c2)cc1 (stereo not drawn),24.7*,-31.0,-2.9,5.7,nt,nt
O=C(NCCc1ccccc1)c1cc(-c2ccc3c(c2)OCO3)on1,nt,44.4*,nt,nt,0.9,-2.8
SMILES,DENV2 CPE,GSIS activator,MLL AF4-AF9 inh,RAD52 inh,RAD54 branch,dFosB activator
Cn1cc(C(=O)NCC(=O)Nc2ccccc2Br)cn1,2.2,41.1*,1.1,-4.8,-1.4,2.5
CC1C(=O)N(Cc2cn(Cc3ccco3)nn2)CCS(=O)(=O)N1Cc1ccc(-c2ccccc2C(F)(F)F)cc1 (stereo not drawn),65.4*,nt,-1.0,-14.0,4.9,nt
C[C@@H]1CN([C@H](C)CO)C(=O)c2cc(NC(=O)NC3CCCCC3)ccc2O[C@H]1CN(C)CC1CCCCC1,-16.6,-1.1,2.0,3.6,0.1,nt
O=S(=O)(Cc1ccccc1)N1[C@@H]2CNC[C@H]1C2c1ccc(/C=C/c2ccccc2)cc1 (stereo partly drawn),nt,-26.3,nt,nt,nt,nt
O=C(C1CCOCC1)N1[C@@H](CO)[C@@H](c2ccccc2)C12CN(Cc1cccnc1)C2,10.0,8.1,-1.1,-17.3,nt,nt
CCCN1[C@H](C(=O)OC)[C@@H](CO)[C@@H]2Cn3c(ccc(C4=CCCC4)c3=O)[C@@H]21,84.0*,6.1,-0.2,-74.9,-7.8,nt
COc1ccc(-c2ccc3n(c2=O)C[C@H]2[C@H](CO)[C@@H](C(=O)NCCN4CCCCC4)N(C)[C@@H]32)cc1,33.5*,-9.1,-0.2,7.2,nt,nt
C[C@@H]1CN([C@H](C)CO)C(=O)Cc2cc(NC(=O)C3CCCCC3)ccc2O[C@H]1CN(C)C(=O)Nc1ccccc1,4.8,2.4,-4.4,10.1,0.6,nt
NC(=O)CC(NC(=O)Cc1cccc2ccccc12)c1ccc(NCCc2ccc(F)cc2)c([N+](=O)[O-])c1 (stereo not drawn),nt,-5.9,nt,nt,7.7,-1.5
O=C(COC(=O)c1ccc([N+](=O)[O-])o1)Nc1cccc(S(=O)(=O)N2CCCCC2)c1,5.8,-52.5,1.9,1.8,-1.5,-0.8
O=C(C1CCOCC1)N1[C@H](CO)[C@@H](c2ccccc2)C12CN(Cc1cccnc1)C2,96.9*,-4.6,3.2,-4.5,nt,nt
CCOC(=O)C1=C(C)NC(=O)NC1c1ccc(N(C)C)cc1 (stereo not drawn),69.8*,-2.5,6.2,-36.0,1.5,0.2
O=C(C[C@H]1CC[C@@H]2[C@H](COC[C@H](O)CN2S(=O)(=O)c2ccccc2F)O1)NCc1ccccc1F,10.2,-0.8,-0.1,-9.2,-1.9,nt
CN1C(=O)c2cc(NC(=O)Cc3ccccc3)ccc2OC[C@H]2O[C@@H](CC(=O)NCC3CC3)CC[C@H]21,-5.3,-8.5,-1.7,-0.1,2.0,nt
